Source: PubChem BioAssay AID504333 (National Center for Advancing Translational Sciences (NCATS), 2011)
In all, about 360,000 compounds went through this assay and about 16,000 (4.4%) were called active. Where a call stands in place of a potency, no number is given. Roughly 9% stayed inconclusive and do not appear here. The call rests on the fitted dose curve; in most records, active means well fitted inhibition curve with a large enough effect; inconclusive means small, poorly fitted or top-dose-only effect; inactive means no such curve, though single readings can be large or run the other way. The full list was thinned out, with actives kept by preference.

Target: Bromodomain adjacent to zinc finger domain protein 2B (Homo sapiens) (UniProt Q9UIF8)
Assay: qHTS Assay for Inhibitors of BAZ2B; further: nearly all actives have a fitted effect of over 60% in size
Settings: AlphaScreen BAZ2B-H3K14Ac peptide displacement; series mostly up to 114 µM
Text: BAZ2B (bromodomain adjacent to zinc finger domain, 2B) belongs to a family of ubiquitously expressed bromodomain containing proteins, which biological function has not yet been elucidated. […] The interaction of BAZ2B with ISWI mediated by the BAZ1 motif has recently been described. […] The protocol is based on the AlphaScreen (PerkinElmer) displacement assay developed by NCGC [5], but uses the peptide ligand Biot-H3K14Ac, a high affinity binding partner for BAZ2B, in an AlphaScreen format. Although AlphaScreen has significant advantages with its utility in a variety of epigenetic target assays, the primary screening data provided in this deposition should be used with caution due to the prevalence of screening artifacts. The top compound concentration tested was 110uM in this assay, which increases number of actives and potential artifacts. An AlphaScreen counterscreen is highly recommended to be run against any putative actives to eliminate non-specific artifacts. Alternatively, one can use other AlphaScreen assays in PubChem to filter out promiscuous hits. Eberharter, A. et al. ACF1 improves the effectiveness of nucleosome mobilization by ISWI through PHD-histone contacts. The EMBO journal 23, 4029-4039. 2004. PMID: 15457208 [2] Jones, M.H. et al. A novel family of bromodomain genes. Genomics 63, 40-45. 2000. PMID: 10662543 [3] Yasgar, et al. Compound Management for Quantitative High-Throughput Screening. JALA. 2008 Apr;13(2):79-89. PMID: 18496600 [4] Inglese, et al. Quantitative high-throughput screening: a titration-based approach that efficiently identifies biological activities in large chemical libraries. Proc Natl Acad Sci. 1;103(31):11473-8. 2006. PMID: 16864780 [5] Quinn et al. A chemiluminescence-based method for identification of histone lysine methyltransferase inhibitors. Mol Biosyst 6(5): 782-8. 2010. PMID: 20567762 [6] Baell,Holloway. New substructure filters for removal of pan assay interference compounds (PAINS) from screening libraries and for their exclusion in bioassays. J Med Chem. 53(7):2719-40. 2010. PMID: 20131845 NIH Molecular Libraries Probe Production Network [MLPCN] NIH Chemical Genomics Center [NCGC] Structural Genomics Consortium (SGC) NIH Grant: 5U54 MH084681-02
To each well of a 1,536w plate, 2ul of BAZ2B protein (final 50nM) and 1ul biotinylated histone peptide acetylated at Lys14 [b-H3(5-23)K14Ac] (final 50nM) were added in 1x PBS buffer, pH 7.4, containing 0.01% Tween-20, using a nanoliter dispenser. Formation of a protein-peptide complex proceeded at room temperature for 30 min. A Kalypsys pin-tool was employed to transfer 23 nL of library compound solution in DMSO to each well. Following a 30 min incubation of the protein-peptide complex with compounds at room temperature, a mixture of 40 ug/mL each streptavidin-coated donor and nickel chelate acceptor AlphaScreen beads (final 10 ug/mL) were added in a 1ul dispense for a final volume of 4ul. A brief centrifugation followed (1000rpm, 1 min) and were then incubated protected from the light for 20 min at room temperature. Plates were read on an EnVision multilabel plate reader using the 1,536 plate HTS AlphaScreen aperture (excitation time 80 ms, measurement time 240 ms).
Potency means the concentration at half of the fitted maximal effect.

Bromodomain adjacent to zinc finger domain protein 2B (Homo sapiens), sequence (Q9UIF8 whole entry, looked up, the tested form may be a part): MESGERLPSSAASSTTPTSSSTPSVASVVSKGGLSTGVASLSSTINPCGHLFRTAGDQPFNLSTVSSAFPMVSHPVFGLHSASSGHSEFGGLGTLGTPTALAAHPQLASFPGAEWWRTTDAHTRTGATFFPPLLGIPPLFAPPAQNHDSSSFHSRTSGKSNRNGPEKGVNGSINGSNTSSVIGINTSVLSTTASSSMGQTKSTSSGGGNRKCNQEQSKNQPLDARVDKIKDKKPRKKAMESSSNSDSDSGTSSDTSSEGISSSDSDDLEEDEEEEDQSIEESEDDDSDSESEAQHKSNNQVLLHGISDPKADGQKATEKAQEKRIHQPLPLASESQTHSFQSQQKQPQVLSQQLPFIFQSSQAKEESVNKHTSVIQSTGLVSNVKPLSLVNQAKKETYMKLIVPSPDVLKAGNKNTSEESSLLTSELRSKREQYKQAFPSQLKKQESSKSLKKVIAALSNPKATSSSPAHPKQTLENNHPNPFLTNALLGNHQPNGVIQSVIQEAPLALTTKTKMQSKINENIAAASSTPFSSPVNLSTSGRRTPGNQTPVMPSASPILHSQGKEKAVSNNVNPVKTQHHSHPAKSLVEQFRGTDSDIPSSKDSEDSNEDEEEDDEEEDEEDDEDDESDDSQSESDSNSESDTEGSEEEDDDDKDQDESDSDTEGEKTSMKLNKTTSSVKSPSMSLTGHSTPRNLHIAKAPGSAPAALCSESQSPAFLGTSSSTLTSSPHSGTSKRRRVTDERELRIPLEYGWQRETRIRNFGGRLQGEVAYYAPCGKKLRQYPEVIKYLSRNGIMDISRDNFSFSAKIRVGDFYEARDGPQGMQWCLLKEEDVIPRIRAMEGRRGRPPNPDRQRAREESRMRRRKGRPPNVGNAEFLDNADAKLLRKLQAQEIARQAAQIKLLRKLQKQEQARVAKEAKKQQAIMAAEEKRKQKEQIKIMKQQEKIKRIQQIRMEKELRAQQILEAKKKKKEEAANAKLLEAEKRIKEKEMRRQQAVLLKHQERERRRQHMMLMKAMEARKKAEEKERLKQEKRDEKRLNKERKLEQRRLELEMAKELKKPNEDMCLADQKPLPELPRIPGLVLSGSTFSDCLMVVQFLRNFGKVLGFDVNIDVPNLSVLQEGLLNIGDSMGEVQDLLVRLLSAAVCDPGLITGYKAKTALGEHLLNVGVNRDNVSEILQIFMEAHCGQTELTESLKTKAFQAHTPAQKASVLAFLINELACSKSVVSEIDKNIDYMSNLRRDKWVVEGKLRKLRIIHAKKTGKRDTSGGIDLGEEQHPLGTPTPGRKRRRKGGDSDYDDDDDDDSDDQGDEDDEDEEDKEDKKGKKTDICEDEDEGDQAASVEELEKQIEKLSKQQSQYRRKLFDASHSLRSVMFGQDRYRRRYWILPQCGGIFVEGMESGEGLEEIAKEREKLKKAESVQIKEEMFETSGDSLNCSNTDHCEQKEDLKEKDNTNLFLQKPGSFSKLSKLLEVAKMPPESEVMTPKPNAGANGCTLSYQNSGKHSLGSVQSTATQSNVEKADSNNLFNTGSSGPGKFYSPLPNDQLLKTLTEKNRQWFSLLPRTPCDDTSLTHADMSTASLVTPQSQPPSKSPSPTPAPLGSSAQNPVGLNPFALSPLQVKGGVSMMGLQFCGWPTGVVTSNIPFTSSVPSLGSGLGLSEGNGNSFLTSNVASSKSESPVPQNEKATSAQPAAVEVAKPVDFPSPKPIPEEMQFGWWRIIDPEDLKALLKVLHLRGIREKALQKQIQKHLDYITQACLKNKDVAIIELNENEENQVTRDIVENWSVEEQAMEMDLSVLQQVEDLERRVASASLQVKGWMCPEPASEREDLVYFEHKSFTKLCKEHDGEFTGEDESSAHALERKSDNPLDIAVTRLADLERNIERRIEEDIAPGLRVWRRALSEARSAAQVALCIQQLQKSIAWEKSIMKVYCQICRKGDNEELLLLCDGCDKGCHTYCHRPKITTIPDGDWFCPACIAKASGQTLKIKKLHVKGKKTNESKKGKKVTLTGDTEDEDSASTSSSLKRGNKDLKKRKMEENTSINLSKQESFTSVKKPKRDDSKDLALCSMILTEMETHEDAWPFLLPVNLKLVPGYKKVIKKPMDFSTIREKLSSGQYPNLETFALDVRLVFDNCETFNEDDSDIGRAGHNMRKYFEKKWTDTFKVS

Row | SMILES | Potency
1 | CCN(CC)c1cc(NC2CCCCC2)c2c3c(onc13)-c1ccccc1C2=O | 3.55 µM (active)
2 | CC(C)c1ccc(NC(=O)CN(C)S(=O)(=O)c2ccc3c(c2)c(=O)n(C)c(=O)n3C)cc1 | inactive
3 | O=S1(=O)CCN(Cc2ccccc2Cl)CC1 | inactive
4 | Cc1cc(/C=N/Nc2ccc([N+](=O)[O-])cn2)c(C)n1-c1cccc(C(=O)O)c1 | 44.7 µM (active)
5 | Cc1cc(NC(=O)C2CCC(CNS(=O)(=O)c3ccc(Br)s3)CC2)ccc1Br (stereo unspecified) | inactive
6 | Cc1ccc(Cl)cc1N1CCN(C(=O)c2cnc3c(-c4ccc(F)cc4)c(C)nn3c2C)CC1 | inactive
7 | C=C(C)C(=O)Nc1cccc(C2=NOC3(C2)C[C@H](C(N)=O)N(C(=O)C(c2ccccc2)c2ccccc2)C3)c1 (stereo partly specified) | 25.1 µM (active)
8 | COc1ccc2c(C)c(CCC(=O)NCc3ccc(OC)c(OC)c3)c(=O)oc2c1 | inactive
9 | Cc1ccc(Cl)cc1NC(=O)CSc1nc2ccccc2nc1Cc1ccccc1 | inactive
10 | Cc1cc(=O)n2[nH]c(-c3cccc(Cl)c3)cc2n1 | inactive
11 | COc1ccccc1CCNC(=O)c1cccn1-c1nnc(N2CCCCC2)s1 | inactive
12 | CN(C)C(=O)c1coc2nc3ccccc3nc12 | inactive
13 | O=C(NCCS(=O)(=O)N1CCN(c2ccc(F)cc2)CC1)c1ccccc1Br | inactive
14 | Cc1c(OC(C)C(=O)N[C@@H](Cc2ccccc2)C(=O)O)ccc2c3c(c(=O)oc12)CCCC3 (stereo partly specified) | inactive
15 | Cc1ccc(C(=O)OCc2nc(N)nc(Nc3ccccc3C)n2)cc1 | inactive
16 | COc1ccc(-c2cc(C(=O)NC(Cc3c[nH]c4ccccc34)C(=O)O)c(C)o2)cc1OC (stereo unspecified) | 50.1 µM (active)
17 | CCC(=O)Nc1c(C(=O)N2CCN(c3ccc(F)cc3)CC2)oc2ccccc12 | inactive
18 | O=C(O)c1ccc(-n2nc(-c3ccccc3)c3ccccc3c2=O)cc1 | inactive
19 | Cc1nn(-c2ccccc2)c2c1C(c1cccc([N+](=O)[O-])c1)N(c1ccccc1)C(=O)N2 (stereo unspecified) | inactive
20 | Cc1ccc2c(=O)c(C(=O)c3cccc(Cl)c3)cn(CC(=O)NCc3ccccc3)c2n1 | inactive
21 | COc1ccc(CCNC(=O)c2cnc3sc(N4CCCCCC4)nn3c2=O)cc1OC | inactive
22 | CCOc1cc(C(=O)NCCc2csc3nc(-c4ccc(C)cc4)nn23)cc(OCC)c1OCC | inactive
23 | CCOC(=O)c1ccc(NC(=O)c2csc3c2CCCCC3)cc1 | inactive
24 | Cc1ccc(CSc2nc3ccsc3c(=O)n2CCC(C)C)cc1 | inactive
25 | Cc1ccc(CN2CCN(/N=C/c3ccco3)CC2)c(C)c1 | 50.1 µM (active)
26 | CNC(=O)c1cc2c(ccc3ccccc32)oc1=N | inactive

Row | SMILES | Potency
27 | COc1ccc(Nc2nc(=O)[nH]nc2C)cc1 | inactive
28 | N#CC1=C(N)N(c2ccccc2)C2=C(C(=O)CCC2)C1c1ccccc1 (stereo unspecified) | inactive
29 | Clc1cccc(-n2ncc3c(NCCc4ccccc4)ncnc32)c1 | inactive
30 | CC(C)C(=O)Nc1nc2c(s1)CC(C(C)(C)C)CC2 (stereo unspecified) | inactive
31 | Cc1cc(C)nc(N/N=C/c2ccc([N+](=O)[O-])o2)n1 | inactive
32 | COc1cccc(/C=N\NC(=O)C2=NNC(=O)C2C)c1O (stereo unspecified) | 50.1 µM (active)
33 | CCN1CCN(C(c2cccnc2)c2cc(Cl)c3cccnc3c2O)CC1 (stereo unspecified) | 11.2 µM (active)
34 | O=C(CSc1oc(-c2ccccc2)nc1S(=O)(=O)c1ccc(Br)cc1)NC1CCCCC1 | inactive
35 | Cc1ccccc1CS(=O)(=O)CC1Nc2ccc(C(=O)NCc3ccc(Cl)cc3)cc2NC1=O (stereo unspecified) | inactive
36 | CCC(=O)Nc1ccc(C(=O)N2CCN(C(=O)c3ccco3)CC2)cc1 | inactive
37 | CCOC(=O)c1cc(-c2ccccc2)n(CCC(=O)Nc2ccccc2CC)c1C | inactive
38 | CCOC(=O)c1c(NC(=O)CSc2nnc(Cc3csc(N)n3)n2C)sc(C)c1C | 12.6 µM (active)
39 | c1ccc2c(CSCc3nc4ccccc4[nH]3)cccc2c1 | inactive
40 | CCn1c(-c2cc(OC)ccc2OC)csc1=Nc1c(C)n(C)n(-c2ccccc2)c1=O | inactive
41 | COc1ccc(-c2nn(-c3ccccc3)cc2/C=C\C(=O)N2CCOCC2)cc1[N+](=O)[O-] | inactive
42 | CSC1=N/C(=C\C=C\c2cccs2)C(=O)S1 | 11.2 µM (active)
43 | COc1ccc(NC(=O)C(c2ccccc2)N2Cc3ccccc3C2=O)cc1 (stereo unspecified) | inactive
44 | Cc1[nH]c2ccc(C(=O)N3CCN(C)CC3)cc2c1C | inactive
45 | CC(C)c1ccc(NC(=O)C2CCN(c3nc(-c4ccc(C(C)C)cc4)no3)CC2)cc1 | inactive
46 | Cc1ccccc1C(=O)Nc1cc(C)c(O)c(-c2nc3ccccc3o2)c1 | inactive
47 | CCCCN1C(=O)C(C)=C(C)C1OCCc1ccc(OC)c(OC)c1 (stereo unspecified) | inactive
48 | CN1CCN(CC(=O)Nc2cccc([N+](=O)[O-])c2)CC1 | inactive
49 | COc1cc(OC)c(OC)cc1/C=C/c1nc2cc3ccccc3cc2c(=O)n1-c1ccc(F)c(Cl)c1 | inactive
50 | CCCCCn1c(CCNC(=O)c2ccc(F)cc2)nc2ccccc21 | inactive
51 | O=C(Nc1ccc(NC(=O)c2ccccc2F)cc1)c1ccccc1F | inactive
52 | COc1ccc(C2=NC3(CCCCC3)N(CC(=O)Nc3ccc(C(C)C)cc3)C2=O)cc1 | inactive

Row | SMILES | Potency
53 | CCn1c2c(c(=O)n3ncc(C(=O)N4CCN(c5ccccc5)CC4)c13)CN(Cc1ccc(OC)cc1)CC2 | inactive
54 | COc1cccc(N2CC(C(=O)Nc3c(C)cccc3C)CC2=O)c1 (stereo unspecified) | inactive
55 | CC(=O)N1CCCc2cc(S(=O)(=O)N3CCC(C(=O)NCc4ccc(C)cc4)CC3)ccc21 | inactive
56 | O=C(CN1C(=O)CCC1=O)Nc1ccc(S(=O)(=O)N2CCOCC2)cc1 | inactive
57 | COc1ccccc1-n1c(C)nc2cc(C(=O)NCc3ccc4c(c3)OCO4)ccc21 | inactive
58 | CCN(CC)S(=O)(=O)c1ccc(C(=O)N=c2sc3cccc(OC)c3n2C)cc1 | inactive
59 | COc1ccc(/C=C2/SC(=O)N(CCCCCC(=O)Nc3ccccc3C(=O)O)C2=S)cc1 | 56.2 µM (active)
60 | Cc1ccccc1Cn1nc(C)c(NC(=O)c2cc(-c3ccc(F)cc3)on2)c1C | inactive
61 | O=C(CC1N=C2c3ccccc3N=C(SCc3ccc(F)cc3)N2C1=O)NCc1cccs1 (stereo unspecified) | inactive
62 | COC(=O)/C(NC(C)=O)=C(\C)c1ccc(Cl)cc1 | inactive
63 | COc1ccc(CCNc2nc(-c3ccc(F)cc3)cc(C(F)(F)F)n2)cc1OC | inactive
64 | Fc1ccc(C(Nc2ccc(Cl)c(C(F)(F)F)c2)c2nnc(-c3ccccc3)o2)cc1 (stereo unspecified) | inactive
65 | CCOC(=O)C1CCN(c2ncnc3c2c(-c2ccccc2)cn3-c2cccc(C)c2)CC1 | inactive
66 | COc1ccc(S(=O)(=O)/N=C2\C=C(NS(=O)(=O)c3ccccc3)C(=O)c3ccccc32)cc1 | 10 µM (active)
67 | C=CCn1c2ccccc2c2nnc(SCc3[nH]c(=O)[nH]c3C(=O)CCCCC(=O)OCC)nc21 | 79.4 µM (active)
68 | CSc1nc(-c2ccco2)nn1C(=O)CCc1ccccc1 | inactive
69 | O=[N+]([O-])c1ccc(N/N=C2/CCCCC2c2ccccn2)c([N+](=O)[O-])c1 (stereo unspecified) | 31.6 µM (active)
70 | CN(C(=O)CSc1nnc(NC(=O)Nc2ccccc2)s1)c1ccccc1 | inactive
71 | COc1ccccc1C(=O)N1CCN=C1SCc1cccnc1 | inactive
72 | CCOc1ccc2oc(=O)cc(CN3CCN(C(=O)c4ccc(F)cc4)CC3)c2c1 | inactive
73 | O=C1CSC2(C(=O)N(Cc3ccccc3)c3ccccc32)N1c1cccc(F)c1 (stereo unspecified) | inactive
74 | CCCNC(=O)C(CC)n1nc(CC)n2c(cc3oc(C)cc32)c1=O (stereo unspecified) | inactive
75 | Cc1cc(C(=O)NNC(=O)c2ccccc2O)c(C)o1 | inactive
76 | CCc1nn(CC(=O)N2CCN(c3ccc(Cl)cc3)CC2)c(=O)c2cc3occc3n12 | inactive
77 | CC1(C)N=C(SCc2ccccc2Cl)c2ccccc2N1 | inactive
78 | Cc1ccc(NC(=O)CNCc2ccccn2)cc1S(=O)(=O)N(C)C | 25.1 µM (active)

Row | SMILES | Potency
79 | CCOc1cccc(NC(=O)c2ccc(F)c(S(=O)(=O)N(CC)c3cccc(C)c3)c2)c1 | inactive
80 | COCCNC(=O)Nc1ccc2nc(-c3ccco3)c(-c3ccco3)nc2c1 | 5.62 µM (active)
81 | COc1ccc(OC)c(-c2csc(-c3c(N)c(C(=O)c4ccccc4)n4ccccc34)n2)c1 | inactive
82 | C=C(C)CNC(=S)N/N=C/c1ccccc1OCC(=O)O | inactive
83 | Cc1cccc(N2CCN(C(=O)c3ccccc3NC(=O)C3CCCCC3C(=O)O)CC2)c1 (stereo unspecified) | inactive
84 | O=C1c2ccccc2NC(c2ccc(-c3cccc(Cl)c3)o2)N1O (stereo unspecified) | inactive
85 | CCCOc1cccc(C(=O)Nc2cccc(NC(=O)c3ccc(C(C)(C)C)cc3)c2)c1 | inactive
86 | Cc1nn(-c2ccc([N+](=O)[O-])cc2)c(N)c1-c1ccccc1 | 70.8 µM (active)
87 | Cc1ccc(F)cc1NC(=O)CCSc1nc(-c2ccco2)cc(C(F)(F)F)n1 | inactive
88 | CCCN(C(=O)Cn1ncc2c([nH]c3ccc(C)cc32)c1=O)c1ccccc1C | inactive
89 | CCOc1ccc(CCNC(=O)CN(c2ccc(C)cc2)S(=O)(=O)N(C)C)cc1OCC | inactive
90 | COc1cccc(CNC(=O)Cn2ncn3c(cc4ccccc43)c2=O)c1 | inactive
91 | CN(C)c1ccc(N/C=C/C(=O)C(F)(F)F)cc1 | 28.2 µM (active)
92 | COc1ccc(C(=O)N(Cc2ccc(N(C)C)cc2)C2CCS(=O)(=O)C2)cc1 (stereo unspecified) | inactive
93 | COc1ccccc1CNC(=O)c1ccc(-n2c(C)cc3c2CCCC3)cc1 | inactive
94 | Cc1cccc(N2CCN(c3ccc(C(=O)O)cc3NC(=O)c3ccccc3F)CC2C)c1 (stereo unspecified) | 56.2 µM (active)
95 | Fc1ccc(CN2CCc3nc(Nc4ccccc4)ncc3C2)cc1F | inactive
96 | Fc1ccc(-c2ccc(CNCc3ccccn3)o2)cc1Cl | 31.6 µM (active)
97 | Cc1cccc(C)c1-n1c(C)cc(/C=C2\C(=O)NN(c3ccccc3)C2=O)c1C | 14.1 µM (active)
98 | C/C=C/c1ccc(OCCOc2ccc(C=O)cc2OC)c(OC)c1 | inactive
99 | O=C(Nc1ccccc1)/C(=C\c1ccco1)NC(=O)c1ccco1 | inactive
100 | COc1ccc(OC)c(Nc2nc(-c3ccc(O)c(O)c3)cs2)c1 | 50.1 µM (active)
101 | COc1ccc(CCNC(=O)c2cc(=O)c3c(C)cc(C)cc3o2)cc1OC | inactive
